Assay outcomes (PubChem)
Compounds with a hit are over-represented: about 6.8% of the library has one in this group of screens.
Pf Dd2 inh – inhibitors of Plasmodium falciparum Dd2 growth | 94,000 compounds, 2.3% hits | P. falciparum Dd2 growth, SYBR Green, 72 h; active compounds read low | activity change, % at 10 µM; in the data active means activity change below about -80%
T cruzi growth-1 – inhibitors of T. cruzi proliferation; T. cruzi beta-gal in NIH3T3, GalScreen luminescence, 90 h; inhibition, % at 8.34 µM; 77,000 compounds, 5.9% hits; AID 624255;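 active means mean inhibition above about 93%, with at least 55% of replicates each passing it, limit read from the data, passing the limit was not always enough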
C diff growth – inhibitors of Clostridium difficile growth. Clostridium difficile clinical isolate growth, OD600, 24 h; active compounds read low. growth activity, negative = inhibition, % at 16 µg/mL (by protocol). 86,000 compounds, 0.25% hits;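 active means mean growth activity at or below -80% and every replicate also at or below -80%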
T cruzi growth-2 – inhibitors of T. cruzi proliferation | shares compounds with T cruzi growth-1 | inhibition, % at 8.35 µM | 5,600 compounds, 72% hits | T. cruzi beta-gal in NIH3T3, GalScreen luminescence, 90 h | AID 651739;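 active means mean replicate inhibition above about 95% and at least 55% of replicates individually reaching it, limit read from the data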
T cruzi growth-3 – blocks T. cruzi growth in NIH3T3 host cells | shares compounds with T cruzi growth-1 | T. cruzi beta-gal in NIH3T3, GalScreen luminescence, 90 h | inhibition, % at 2.09 µM | 5,600 compounds, 21% hits;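 active means mean inhibition above about 95%, with at least 55% of replicates also reaching it, limit read from the data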
NIH3T3 tox – kills mouse NIH/3T3 fibroblasts | shares compounds with T cruzi growth-1 | NIH/3T3 viability, CellTiter-Glo ATP luminescence, 90 h | cytotoxicity (signal decrease), % at 8.35 µM | 5,600 compounds, 14% hits | AID 651742;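 active means mean signal decrease across replicates above about 35% based on untreated-well scatter, with enough replicates individually passing, limit read from the data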
NIH3T3 tox 2 – kills mouse NIH/3T3 fibroblasts. shares compounds with T cruzi growth-1. NIH/3T3 viability, CellTiter-Glo ATP luminescence, 90 h. inhibition, % at 24.9 µM. 5,600 compounds, 56% hits. AID 651744;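 active means mean loss of cell viability signal at or above a set limit, and enough replicates individually reaching it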
Numbers stand for hits.

`O=C(C1CCC1)N1CC2(C1)[C@@H](c1ccccc1)[C@@H](CO)N2CCC(F)(F)F` gave Pf Dd2 inh inactive and C diff growth inactive.
For CN1c2ccc(-c3ccc(F)cc3)cc2[C@@H]2[C@@H](CCN2C(=O)Cc2ccccn2)[C@@H]1CO the results were Pf Dd2 inh inactive, T cruzi growth-1 inactive and C diff growth inactive.
`C[C@H](CO)N1C[C@H](C)[C@@H](CN(C)Cc2ccc(Cl)c(Cl)c2)OCc2ccccc2-c2ccccc2C1=O` gave Pf Dd2 inh inactive and C diff growth inactive.
COCC(=O)Nc1ccc2c(c1)C(=O)N(C)[C@H]1CC[C@@H](CC(=O)N3CCc4ccccc4C3)O[C@H]1CO2 was read as Pf Dd2 inh inactive, T cruzi growth-1 inactive and C diff growth inactive.
Screening O=C(C1CCCC1)N1CCCCN2[C@H](CO)[C@H](c3ccc(C#CC4CC4)cc3)[C@@H]2C1 returned Pf Dd2 inh inactive, T cruzi growth-1 120, C diff growth inactive, T cruzi growth-2 117, T cruzi growth-3 96, NIH3T3 tox 40 and NIH3T3 tox 2 inactive.
C[C@H]1CN([C@@H](C)CO)S(=O)(=O)c2ccc(-c3cccc(C#N)c3)cc2O[C@@H]1CN(C)C(=O)Nc1ccccc1F was read as Pf Dd2 inh inactive, T cruzi growth-1 inconclusive, C diff growth inactive, T cruzi growth-2 inactive, T cruzi growth-3 inactive, NIH3T3 tox inactive and NIH3T3 tox 2 61.
`COc1ccccc1-c1ccc([C@H]2[C@@H](CO)N(C(=O)C3CC3)[C@H]2C#N)cc1` gave Pf Dd2 inh inactive, T cruzi growth-1 102.6, C diff growth inactive, T cruzi growth-2 inactive, T cruzi growth-3 inactive, NIH3T3 tox inactive and NIH3T3 tox 2 inactive.
Cc1cccc(S(=O)(=O)N2CCCCN3[C@H](CO)[C@H](c4ccc(C#CC(C)C)cc4)[C@@H]3C2)c1 was read as Pf Dd2 inh inactive, T cruzi growth-1 97, C diff growth inactive, T cruzi growth-2 98, T cruzi growth-3 100, NIH3T3 tox 37 and NIH3T3 tox 2 105.
`COc1ccccc1-c1ccc([C@H]2[C@H](C#N)N(C(=O)C3CCC3)[C@H]2CO)cc1` gave Pf Dd2 inh inactive, T cruzi growth-1 inactive and C diff growth inactive.
For C[C@H](CO)N1C[C@H](C)[C@@H](CN(C)CC2CCOCC2)Oc2cc(C3=CCCC3)ccc2S1(=O)=O the results were Pf Dd2 inh inactive and C diff growth inactive.
Cc1noc(C)c1NC(=O)N(C)C[C@@H]1OCc2cnnn2CCCC(=O)N([C@H](C)CO)C[C@H]1C was read as Pf Dd2 inh inactive, T cruzi growth-1 inactive and C diff growth inactive.
`O=C(C[C@@H]1CC[C@@H]2[C@H](COC[C@@H](O)CN2Cc2ccc(Oc3ccccc3)cc2)O1)N1CCN(c2ccccc2)CC1` gave Pf Dd2 inh inactive, T cruzi growth-1 96, C diff growth inactive, T cruzi growth-2 98, T cruzi growth-3 inactive, NIH3T3 tox inactive and NIH3T3 tox 2 32.
`C[C@H](CO)N1C[C@H](C)[C@H](CN(C)Cc2ccccc2)OCCCC[C@H](C)Oc2ccc(NC(=O)c3ccncc3)cc2C1=O` gave Pf Dd2 inh inactive, T cruzi growth-1 inactive and C diff growth inactive.
Screening N#Cc1cccc(-c2ccc([C@@H]3[C@H]4CN(C(=O)Nc5ccccc5)CCCCN4[C@H]3CO)cc2)c1 returned Pf Dd2 inh inactive, T cruzi growth-1 102, C diff growth inactive, T cruzi growth-2 105, T cruzi growth-3 inactive, NIH3T3 tox inactive and NIH3T3 tox 2 42.
